Test results from ChEMBL document CHEMBL4513216, “Probing the Open Global Health Chemical Diversity Library for Multistage-Active Starting Points for Next-Generation Antimalarials” (ACS Infect Dis, 2020).
The whole screen tested about 68,000 compounds, of which about 2,700 (4%) showed an effect of 50% or more. What follows is part of a selection rich in strong results, with near analogues and random picks from the rest.

System: Plasmodium berghei
Test: Screen against P. berghei liver stage (PbLuc), transformed with Luciferase, at 2uM
Type: functional, HepG2
Settings: tested at 2 uM

| SMILES | INHIBITION [%] |
| --- | --- |
| CCOCc1cncc2c1CCN(S(=O)(=O)c1cccc(C)c1)C2 | 9.36 |
| CCc1nnc2n1CCN(C(=O)c1cc3c(F)cccc3[nH]1)C2 | 9.17 |
| CN(C)C(CNCc1nc(-c2ccsc2)no1)c1ccco1 (stereo unspecified) | 11.18 |
| Cc1nc(CC(=O)N2CCC(c3ccn4nccc4n3)CC2)cs1 | 3.03 |
| CC(C)N1CCN(c2ccc3ccc(C(=O)NC4CCCC4)cn23)CC1 | 50.17 |
| Cc1cc(NC(=O)CN2CCCC2c2noc(C(C)C)n2)no1 (stereo unspecified) | 21.12 |
| CC(C)CCN1CC2(CCN(C3CCCOC3)CC2)OC1=O (stereo unspecified) | 57.47 |
| O=C(c1ncoc1C1CC1)N1CCCN(CCCc2ccccc2)CC1 | 26.3 |
| COC(=O)[C@H](CCSC)NC(=O)Cc1c(C)nn(-c2ccccc2)c1C | 4.89 |
| CC(C)CN1CCN(C(=O)c2ccn(C)c(=O)c2)CC1 | 1.36 |
| CC1CCN(CCCNS(=O)(=O)c2cc(F)cc(F)c2)CC1 | 14.52 |
| CC(NC(=O)Cn1ccc(=O)n(C)c1=O)c1cc(F)ccc1F (stereo unspecified) | 16.25 |
| O=C(c1cccc(Cl)c1Cl)N1CCN(CC(O)Cn2cccn2)CC1 (stereo unspecified) | 65.3 |
| CSc1ccc(CNc2ccccc2CN2CCC(O)CC2)cc1 | 50.03 |
| Cc1nc(C(=O)N2CCOC(Cc3ccc(F)cc3)C2)co1 (stereo unspecified) | 51.45 |
| CCc1cc(CNC(=O)N2Cc3ccccc3N(C)CC2C)[nH]n1 (stereo unspecified) | -19.7 |
| Cc1csc(C2CCCN(C(=O)Cn3ccccc3=O)C2)n1 (stereo unspecified) | 42.29 |
| CCN1CCN(c2ccc(CNC(=O)c3cnn(C)c3C)cn2)CC1 | 21.83 |
| CC[C@@H]1N(CC2CCC2)CCC[C@]12CCC(=O)N2Cc1ccncc1 | 12.28 |
| CCNC(=O)O[C@H]1COCCN(c2nc3ccccc3s2)C1 | 29.85 |
| COCCO[C@H]1CCN(c2cc(OC)ncn2)[C@H]1Cc1cccnc1 | 3 |
| CN(C)C(C(=O)N1CC(c2ccccn2)C1)c1cccc(F)c1 (stereo unspecified) | 12.35 |

| SMILES | INHIBITION [%] |
| --- | --- |
| Cc1ccc(C(N)c2cccc(S(C)(=O)=O)c2)cc1 (stereo unspecified) | 54.92 |
| O=C1CCC2(CCC(NCc3ccsc3)CC2)N1Cc1ccccc1 (stereo unspecified) | 31.5 |
| Oc1cccc(CN2CCN(C3CCc4ccccc4C3)CC2)c1 (stereo unspecified) | -5.87 |
| CCCS(=O)(=O)N1CCC2(CC1)CN(c1ccccn1)CCO2 | 72.41 |
| COc1cccn(CC(=O)N(C)CCC2CCOCC2)c1=O | 69.67 |
| Cc1ccc(C(=O)O)cc1S(=O)(=O)N(CC(C)O)c1ccccc1 (stereo unspecified) | 11.33 |
| Cc1ccc(CN2CCC3(CC2)CC(c2cccnc2)CO3)s1 (stereo unspecified) | 23.79 |
| Cc1cnc2c(S(=O)(=O)N(C)C3CCS(=O)(=O)C3)cccc2c1 (stereo unspecified) | 47.87 |
| CCc1csc(NC(=O)NCc2ccccn2)n1 | 29.32 |
| COc1cccc(CN2CCC3(CCN(c4ncc(C)cn4)CC3)C2)c1 | 13.26 |
| CC1CN(c2ncnc3c2cnn3C)CCN1c1nccs1 (stereo unspecified) | 57.16 |
| CC(COc1ccc(F)cc1F)NC(=O)NCCN1CCOCC1 (stereo unspecified) | -30.55 |
| Cn1cccc1C(=O)N1CCCN(CCCc2ccccc2)CC1 | -25.8 |
| O=S(=O)(C1CC1)N1CCCn2nnc(Cn3cccc3)c2C1 | 23.81 |
| CC(C)CN1CC2(CCN(C(=O)c3nc4ncccn4n3)CC2)CC1=O | -47.52 |
| Cc1nc(Cn2c(=O)cnc3ccccc32)n(C)n1 | -48.07 |
| COc1cc(Oc2ncccc2C(F)(F)F)ccc1CN1CCCC1 | 66.12 |
| c1csc(N2CCN(c3ncnc4sccc34)CC2)n1 | 16.93 |
| O=C(CCc1cc2n(n1)CCCNC2)N1CCSCC1 | -9.98 |
| Cc1ccc2c(C)c(C(=O)NCc3csc(N)n3)oc2c1 | -27.36 |
| Cc1cccc(CNC[C@H]2Cn3ccnc3CO2)n1 | 9.42 |
| CCOC(=O)N1CCC(C(=O)Nc2nnc(C(F)(F)F)[nH]2)CC1 | -22.24 |

| SMILES | INHIBITION [%] |
| --- | --- |
| CNC(=O)CS(=O)(=O)C1CCN(S(=O)(=O)c2ccccc2Cl)CC1 | 68.69 |
| Cc1ccsc1-c1nccn1CCN(C)S(C)(=O)=O | 4.48 |
| COc1ccc(C[C@H]2CN(C3CCOCC3)CC[C@@H]2OCC2CC2)cc1 | 21.06 |
| CCC(C)NC(=O)CS(=O)(=O)Cc1cc(C)ccc1C (stereo unspecified) | -10.29 |
| COCCN1C(=O)CC[C@@H]2[C@H]1CCN2Cc1ccc(C)s1 | 10.17 |
| NC(=O)NC(=O)C(c1ccccc1)N1CCN(Cc2ccsc2)CC1 (stereo unspecified) | 50.3 |
| O=C(c1cccc(CNCC=Cc2ccccc2)c1)N1CCCC1 | 4.49 |
| COC(=O)c1cnc(/C=C/c2ccc(C(=O)O)cc2)s1 | 23.45 |
| COc1ccc(N(c2ccc(OC)cc2)c2ccc(C(=O)O)s2)cc1 | 14.95 |
| CS(=O)(=O)NCc1cc(=O)n2c(n1)CN(CC1CC1)CCC2 | 33.12 |
| Cc1ccc2c(n1)N(Cc1cccnc1)CCN(C1CCOCC1)C2 | -91.9 |
| Cc1noc2nc(C3CCN(CC4CCCCC4)CC3)cc(C(F)F)c12 | -7.7 |
| CCc1nccn1CCCNC(=O)c1cnn(-c2ccccc2OC)c1 | -9.69 |
| CC(C)c1ccc(OCCC(=O)N2CCCN(C(N)=O)CC2)cc1 | 19.71 |
| CCc1ccc(C(=O)N2CCN(CC(C)O)CC2)o1 (stereo unspecified) | 54.85 |
| CN(C)[C@@H]1CCN(C(=O)Cc2cccs2)[C@H]1Cc1ccncc1 | -23.59 |
| Cc1cccc(C(=O)NC2CCN(c3cnn(C)c3)C2=O)n1 (stereo unspecified) | 1.22 |
| CN1CCN(Cc2cccc(NCc3ncc[nH]3)c2)CC1 | 8.37 |
| CNC(=O)CCOC(=O)c1cccc(-n2ccc(C(F)(F)F)n2)c1 | 13.1 |
| CC(NC(=O)NCCn1ccnc1)c1ccc2c(c1)OCCCO2 (stereo unspecified) | -16.99 |
| O=C(N1CCCC1)N1CCC[C@]2(C[C@@H](OCc3ccncc3)CO2)C1 | -12.23 |
| Cc1ncnc2c1CCN(C(=O)c1ccoc1)CC2 | 33.47 |

| SMILES | INHIBITION [%] |
| --- | --- |
| O=C(CN1CC(c2ccccc2)CC1=O)NCc1cc2n(n1)CCNC2 (stereo unspecified) | 66.18 |
| CCn1nc2c(cc1=O)CN(Cc1nc(-c3ccccn3)no1)CC2 | -27.03 |
| CCn1cnnc1C1CCN(C(=O)c2ccc3ccccc3n2)CC1 | -6.48 |
| COc1cc(C)c(NC(=O)NCCn2cccc2)cc1OC | 74.18 |
| O=C(NCCN1CCOC1=O)c1cc(-c2ccccc2)on1 | 9.85 |
| O=C(CCc1ncc(-c2ccc(F)cc2)o1)NCCN1CCOCC1 | -45.79 |
| CCCc1nc(N2CCCC(C)C2)c2c(n1)c(C)nn2CC (stereo unspecified) | 15.58 |
| CCN(CC)C(=O)CSc1sc2c(O)cc(=O)[nH]c2c1C(N)=O | -56.02 |
| CN(Cc1ccsc1)C(=O)c1n[nH]c(N)c1-c1ccccc1 | 8.75 |
| CCCN1CCC[C@]2(CCC(=O)N2Cc2ccncc2)[C@H]1CC | 32.59 |
| CC(C)Cc1cc(C(=O)NCc2nnc[nH]2)[nH]n1 | 16.6 |
| Fc1cc(Cl)cnc1N1CCCC(c2nccn2Cc2ccncc2)C1 (stereo unspecified) | 17.69 |
| CN(C)C(=O)c1cccc(CN2CCN(CCO)CC2)c1 | 54.99 |
| Cc1cc(C)nc(N2CCC(C(=O)Nc3n[nH]c(C(C)C)n3)CC2)n1 | 19.84 |
| COC(=O)c1cccc2nc([C@H]3CCN(Cc4ccccc4)C3)oc12 | 1.29 |
| CCSCc1ccnc(NC(=O)C2CCCO2)c1 (stereo unspecified) | 31.62 |
| Cc1ccn2ncc(C(=O)N3CCCC(c4cc(C)[nH]n4)C3)c2n1 (stereo unspecified) | 18.91 |
| CC(C)C(=O)N1CCCC1C(=O)Nc1ccc(F)c(F)c1 (stereo unspecified) | 55.29 |
| Cc1cc(CNC(=O)N2CCN(Cc3ccccc3)C[C@H]2C)on1 | -4.53 |
| CC(C)[C@@H]1CN(C(=O)NCc2ccco2)C[C@H]1N(C)C | 52.08 |
| CC(C)Nc1nc2c(c(NC3CC3)n1)CCN(C1CCOCC1)CC2 | 4.95 |
| Cc1nc(C(=O)NC2CCN(CCOc3ccc(Br)cc3)CC2)cs1 | 31.51 |

| SMILES | INHIBITION [%] |
| --- | --- |
| OC1(CNc2ccc(Br)cn2)CCOCC1 | -58.79 |
| COc1ccccc1CN(CC1CCCO1)C(=O)c1scnc1C (stereo unspecified) | 21.54 |
| Cc1ccc([C@@H]2CN(S(=O)(=O)C(C)C)C[C@H]2N(C)C)cc1 | 4.47 |
| O=C(c1ccc(-c2nc[nH]n2)cc1)N1CCOC(C(F)(F)F)C1 (stereo unspecified) | 50.91 |
| O=C(Nc1cccc(CNCc2csc(Br)c2)c1)C1CC1 | -0.64 |
| CCOCC1CN(Cc2ccoc2)Cc2nn(C)cc21 (stereo unspecified) | -55.93 |
| c1cncc(COCC2CN(Cc3cccnc3)Cc3ccnn3C2)c1 (stereo unspecified) | 56.78 |
| O=C(NCCO)Nc1ccc(Cl)cc1-n1cccc1 | -12.7 |
| OC(CNCc1nnc2ccccn12)c1ccc2c(c1)OCO2 (stereo unspecified) | 31.54 |
| CCc1nnc(CNC(=O)CCC2CCCCN2C)s1 (stereo unspecified) | -22.64 |
| COc1ccc(S(=O)(=O)NCCCc2ccc(N(C)C)cc2)cc1F | 25.53 |
| Cc1cnc(C(=O)N2CCN3C[C@H](OCc4cccnc4)C[C@H]3C2)cn1 | -35.38 |
| CCCSc1ncc(-c2nccn2CCO)cn1 | 52.98 |
| CC1COCCN1Cc1nc(-c2ccc(F)cc2)no1 (stereo unspecified) | -24.5 |
| Cn1nc2c(cc1=O)CN(Cc1nc(C(C)(C)C)no1)CC2 | 12.91 |
| CC(C#N)(NC(=O)COc1ccccc1Br)C1CC1 (stereo unspecified) | 8.78 |
| CCn1cc(CN2CCN(CC(O)c3cc(C)ccc3C)CC2)c(C)n1 (stereo unspecified) | -2.2 |
| CN(Cc1nc(-c2ccco2)no1)C1CCCN(c2cccnn2)C1 (stereo unspecified) | 22.1 |
